Compound activity: PubChem, The Scripps Research Institute Molecular Screening Center
CHO-K1 Ca antag – counter-screen for M1 antagonists: effect in parental CHO-K1 cells; ATP-induced calcium, Fluo-8 fluorescence; inhibition, % at 3 µM; 0.6% of 360,000 active;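 active = inhibition above a per-plate cutoff, the plate's mean sample inhibition plus 3 SD, cut at about 24% in these data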;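 also: 0% = DMSO plus EC80 ATP and 100% = DMSO alone without ATP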
M1 ag – activates human CHRM1 receptor; P11229; CHO-K1 hM1, Fluo-8 calcium fluorescence, agonist mode; 0% DMSO, 100% acetylcholine EC100; activation, % at 3 µM; 0.33% of 360,000 active; AID 588814;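 active = activation above the run's mean compound activation plus 3 SD, cut at about 16% in these data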;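 also: peak over basal fluorescence ratio within a 140 s kinetic read after compound addition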
Target sequence (P11229 whole entry, looked up): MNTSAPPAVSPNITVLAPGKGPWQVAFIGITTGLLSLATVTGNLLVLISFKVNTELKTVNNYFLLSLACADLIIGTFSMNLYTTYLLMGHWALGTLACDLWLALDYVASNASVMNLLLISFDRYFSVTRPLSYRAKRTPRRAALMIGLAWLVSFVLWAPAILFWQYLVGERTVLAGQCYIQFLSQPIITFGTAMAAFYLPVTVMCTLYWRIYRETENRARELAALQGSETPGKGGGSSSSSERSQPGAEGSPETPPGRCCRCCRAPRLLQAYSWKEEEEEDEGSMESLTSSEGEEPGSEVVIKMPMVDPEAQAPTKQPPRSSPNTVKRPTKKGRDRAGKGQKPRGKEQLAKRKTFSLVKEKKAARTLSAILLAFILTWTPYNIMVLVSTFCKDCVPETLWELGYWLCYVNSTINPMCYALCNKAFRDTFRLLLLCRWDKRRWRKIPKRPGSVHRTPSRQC
M1 PAM – positive allosteric modulators of human M1 muscarinic receptor | CHO-K1 hM1, Fluo-8 calcium fluorescence, ACh EC20; 0% = ACh EC20, 100% = maximal ACh | P11229 | AID 588819 | 0.088% of 360,000 active | activation, % at 3 µM; in the data active = activation above about 19%, passing the limit was not always enough
CHRM1 antagonist – blocks human M1 muscarinic receptor | AID 588852 | P11229 | CHO-K1 hM1, Fluo-8 calcium fluorescence, ACh EC80 antagonist | 1.3% of 360,000 active | inhibition, % at 3 µM;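 active = percent inhibition above its own plate's cutoff, namely the mean of that plate's compound wells plus 3 SD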;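 also: peak over basal fluorescence ratio during 140 s after agonist addition; 0% = ACh EC80 plus DMSO and 100% = DMSO alone without agonist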
M1 PAM parental – M1 PAM counterscreen hit in parental CHO-K1 cells; ATP EC20, Fluo-8 calcium fluorescence; 0% at ATP EC20, 100% at ATP max; activation, % at 3 µM; 0.02% of 360,000 active; AID 602247;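 active = activation above the run cutoff, the mean activation of all test compounds plus 3 SD, cut at about 40% in these data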;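 also: peak over basal fluorescence ratio in a 140 s read after ATP addition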
CHO-K1 Ca ag – M1 agonist counterscreen hit in parental CHO-K1 cells. Fluo-8 calcium fluorescence; scaled to maximal ATP response, vehicle zero. activation, % at 3 µM. 0.48% of 360,000 active. AID 602248; in the data active = activation above about 15%;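 also: untransfected CHO-K1 host cells lacking M1 receptor as counterscreen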
Numbers without * were called inactive. An excerpt weighted towards active compounds, which were near 2.3% of everything screened.

SMILES	CHO-K1 Ca antag	M1 ag	M1 PAM	CHRM1 antagonist	M1 PAM parental	CHO-K1 Ca ag
COc1ccc(CN2CCOCC2)cc1	-4	-3	13	-11	25	0
O=C(CCCn1c(=O)c2sccc2n(CC(=O)OCc2ccccc2)c1=O)NCc1ccco1	-6	-2	-9	28*	22	5
COc1ccc(CC(=O)N(Cc2ccccc2)c2ccccc2)cc1S(=O)(=O)N1CCOCC1	-4	2	-9	26*	18	13
Cc1cccc(-n2[nH]c(C)c(C=Nc3ccc4[nH]c(=O)[nH]c4c3)c2=O)c1	28*	-1	-5	6	-15	0
NC(=O)c1ccc2c(=O)c(O)c(-c3cc(Cl)c(N)c(Cl)c3)[nH]c2c1	5	-3	-11	23	-16	0
O=S1(=O)CCC(NC(=S)Nc2ccc3ccccc3c2)C1 (stereo not drawn)	-7	-2	6	-10	-5	1
O=C(NC(=S)Nc1cccnc1)c1cc2ccccc2o1	1	-4	7	-8	6	2
CCOC(=O)/C(C#N)=C/c1c(N2CCN(Cc3ccc4c(c3)OCO4)CC2)nc2c(C)cccn2c1=O	-3	-8	-4	5	-8	1
Cc1ccc(-c2nc(CS(=O)CC(=O)NCc3ccccc3)c(C)o2)cc1 (stereo not drawn)	-20	5	24*	-15	23	0
C=CC[C@@H](CC(=O)N(CCO)Cc1ccccc1)C(=O)NC[C@H](OC(=O)[C@@H](CC=C)Cc1ccc(F)cc1)c1ccccc1	-11	-1	-17	34*	-12	6
CC(C)CN1C(=O)c2ccc(C(=O)Nc3ccccn3)cc2C1=O	10	-1	6	-3	-7	0
CC1CN(S(=O)(=O)c2cccc(C(=O)NCC(c3cccs3)N3CCOCC3)c2)CC(C)O1 (stereo not drawn)	-5	-6	11	-6	1	0
Cc1nc2c(c(=O)c3ccccc3n2C)c(=O)n1C1CCCCCC1	10	-5	2	-3	-15	0
CCC(=O)Nc1ccc(C2=Nn3c(nnc3C(C)C)SC2)cc1	-11	-1	2	-6	8	4
COc1cccc(N2CCN(CC(=O)Nc3ccccc3C(=O)NCCc3ccccc3)CC2)c1	-4	-4	-12	22	0	4
COc1ccc(CCNc2cc(C)nc3c(-c4ccccc4)cnn23)cc1OC	0	-7	0	1	3	0
COc1ccc(-c2coc3c(C(=O)NCc4ccc(OC)c(OC)c4)cccc23)c(C)c1	23	3	-19	44*	1	13
CC(C)(C)c1ccc(-n2ncc3c2CCCC3NC(=O)CCn2cncn2)cc1 (stereo not drawn)	9	-5	-23	54*	-26	1
CN(C)c1ccc(CN2CCCCCC2)cc1	4	-5	-3	45*	4	0
CCCOC1CCCN(Cc2nc(-c3cnccn3)no2)C1 (stereo not drawn)	-6	0	-2	4	-9	0
Cc1ccc(C(=O)NCCSc2snnc2C)cc1	43*	-5	-5	2	-5	0
Oc1cc(-c2cccnc2)cc2cccnc12	72*	-4	-1	4	-19	-1
CCN(CC)S(=O)(=O)c1cccc(NC(=O)COC(=O)c2[nH]c(C)c(C(C)=O)c2C)c1	8	4	-16	31*	7	8
Cc1ccc(S(=O)(=O)n2c(N)nc3cc(C)c(C)cc32)cc1	-3	-11	-20	20*	-4	0
CC1(C)C(=O)Nc2ccccc2N1C(=O)COC(=O)c1ccc(Cl)c(S(=O)(=O)NCc2ccccc2)c1	15	1	-12	30*	5	3
SMILES	CHO-K1 Ca antag	M1 ag	M1 PAM	CHRM1 antagonist	M1 PAM parental	CHO-K1 Ca ag
C[C@H]1CNC(=O)c2c(C(=O)N[C@@H](Cc3c[nH]c4ccccc34)C(=O)OC(C)(C)C)ncn21	5	8	13	-8	-15	0
C[C@@H]1CN([C@@H](C)CO)C(=O)CCCn2nncc2CO[C@H]1CN(C)S(=O)(=O)c1ccccc1F	-13	-2	1	5	8	1
CN(C)CCOCCOc1ccc(Cl)cc1C(C)(C)C	-16	-5	-7	27	9	4
O=C1NC(=O)C(c2ccccc2)(c2ccccn2)N1 (stereo not drawn)	-7	-5	8	-4	15	2
COc1ccccc1NC(=O)c1ccc(NC(=O)COC(=O)C2CCCCC2)cc1	7	-7	-1	-7	7	19*
CCOC(=O)N1CCN(C(=O)/C(=C/c2ccc(OC)c(OC)c2)NC(=O)c2ccccc2)CC1	-1	-4	11	-5	13	0
CC(=O)Nc1ccc(SCC(=O)Nc2ccccc2-c2ccccc2)cc1	30*	-2	-4	8	-11	1
CCOC(=O)C1CCCN(C(=O)COc2ccccc2O)C1 (stereo not drawn)	-11	74*	-23	62*	18	0
N[C@@H](Cc1cnc[nH]1)C(=O)Nc1ccc2ccccc2c1	-7	6	7	-24	20	1
CC1CN(CC(O)COC(c2ccc(Cl)cc2)c2ccc(Cl)cc2)CC(C)O1 (stereo not drawn)	11	-9	-6	-2	3	0
FC(F)(F)c1cccc(NC(=S)NC2CCCC2)c1	25*	-4	-14	18	-16	9
COc1ccc(CNC(=O)CSc2nccn(-c3ccc(F)c(F)c3)c2=O)cc1	1	-2	4	0	-12	1
O=C(CCCSc1nc2ccccc2[nH]1)NCc1ccccc1F	0	-11	8	-11	18	17*
COC(=O)c1ccc(NC(=S)NCc2ccco2)cc1	30*	2	-3	4	-14	1
CC(C)C(O)(C#CCN1CCCC1)c1ccccc1 (stereo not drawn)	-10	-5	-22	92*	19	2
CN(C(=O)COC(=O)c1ccc(CN2CCCC2=O)cc1)c1ccccc1	-15	-8	-29	68*	0	1
CC(C)Oc1ccccc1/C=N/NC(=O)c1ccc(F)cc1	-7	0	22*	-22	12	1
N/C(=N\OC(=O)CSc1ccccc1)c1ccccn1	-6	-1	28*	-24	8	0
Cc1ccc(C(=O)Nc2cc(C)nn2CCC#N)cc1	-8	-4	1	-7	-2	0
Cc1cc(C)c(C(=O)COC(=O)c2nn(C)c(=O)c3ccccc23)cc1C	-7	-1	0	5	18	0
O=C(NCC(c1cccs1)N1CCOCC1)c1ccccc1NS(=O)(=O)c1ccc(Cl)c([N+](=O)[O-])c1 (stereo not drawn)	22	-2	-20	21	-7	16*
